Measured values taken from PubChem BioAssay (Tox21).
Records with an inconclusive call do not appear. A call without a number means that no potency is given here. The source made the active and inactive calls. Calls come from the whole dose curve; as a rule, active = well fitted cell-killing curve with a large enough effect in the repeat runs; inconclusive = weak or mixed curves, or effect the other way; inactive = flat fitted curve, though single readings scatter.

Experiment: cAMP Responsive Elements (CRE) small molecule agonists, cell-based qHTS assay: qHTS cell viability counter screen (AID 2060914);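 note: viability read after 3 h of compound exposure; nearly all actives have a fitted effect of over 50% in size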
Conditions: CRE-bla HEK293T viability, CellTiter-Glo luminescence, 5 h; series mostly up to 92.4 µM
Excerpt: National Center for Advancing Translational Sciences [NCATS]
Division of Preclinical Innovation [DPI]
U.S. Environmental Protection Agency [EPA]
National Institutes of Environmental Health Sciences [NIEHS]
National Toxicology Program [NTP]
U.S. Food and Drug Administration [FDA]
CREB (cyclic-AMP Responsive Element Binding Protein) is a cellular transcription factor. It binds to certain DNA sequences called cAMP Responsive Elements (CRE) and regulates the transcription of the genes. […] This cell line can be used to find agonists/antagonists of the cyclic AMP signaling pathway. The activation of the report gene under culture conditions can be detected by fluorescence intensity. This cell line has been used to screen the Tox21 10K compound library to identify agonists that induce oxidative stress. The cytotoxicity of the Tox21 compound library against the CRE-bla cell line was tested in parallel by measuring the cell viability using CellTiter-Glo assay (Promega, Madison, WI) in the same wells.
Tox21 Assay Protocol Summary:
CRE-bla Hek 293T cells were suspended in assay medium (DMEM containing 10% dialyzed FBS, 0.1 mM NEAA, 1 mM sodium pyruvate and 25 mM HEPES) and dispensed at 2,000 cells/5 uL /well into 1536-well black wall/clear bottom plates using a Multidrop Combi (ThermoFisher Scientific, Waltham, MA) dispenser. After the assay plates were incubated at 37 C/5% CO2 for 18 hrs, 23 nL of compounds dissolved in DMSO, positive controls or DMSO only was transferred to the assay plate by a pintool workstation (Kalypsys, San Diego, CA). After the plates were incubated at 37 C/5% CO2 for 3 hrs, 1 uL of LiveBLAzer B/G FRET substrate (Invitrogen, Carlsbad, CA) was added to each well using Bioraptr Flying Reagent Dispenser (FRD, Aurora Discovery, San Diego, CA). The plates were incubated at room temperature for 2 h, then fluorescence intensities were measured using an Envision plate reader (PerkinElmer, Shelton, CT) at Excitation 405nm, Emission 460nm and 530nm. The % activity was determined from the ratio of 460nm/530nm. For cell viability readout that measures cytotoxicity, 4 uL /well of CellTiter-Glo reagent was added into the assay plates using Bioraptr FRD. After 30 min incubation at room temperature, the luminescence intensity in the assay plates was measured using a ViewLux (PerkinElmer, Shelton, CT) plate reader.

Structure (SMILES) | Potency
CC(=O)Nc1ccc(S(=O)(=O)Nc2ccc([N+](=O)[O-])cc2)cc1 | inactive
COc1c(N2C[C@@H]3CCCN[C@@H]3C2)c(F)cc2c(=O)c(C(=O)O)cn(C3CC3)c12 | inactive
CCCCC(CC)CCC(CC(C)C)OS(=O)(=O)O (stereo not given) | inactive
O=C(Cl)c1ccc(C(=O)Cl)cc1 | inactive
CC(C)OC(C)C | inactive
OC[C@H]1O[C@@H]2O[C@H]3[C@H](O)[C@@H](O)[C@@H](O[C@H]4[C@H](O)[C@@H](O)[C@@H](O[C@H]5[C@H](O)[C@@H](O)[C@@H](O[C@H]6[C@H](O)[C@@H](O)[C@@H](O[C@H]7[C@H](O)[C@@H](O)[C@@H](O[C@H]8[C@H](O)[C@@H](O)[C@@H](O[C@H]1[C@H](O)[C@H]2O)O[C@@H]8CO)O[C@@H]7CO)O[C@@H]6CO)O[C@@H]5CO)O[C@@H]4CO)O[C@@H]3CO | inactive
Cc1cccc(C(=O)O)c1 | inactive
CC(=O)NC(=O)c1ccccc1O | inactive
Nc1ccc(S(=O)(=O)c2ccc(N)cc2)cc1 | inactive
c1ccc(-c2nn[nH]n2)cc1 | inactive
O=C(O)c1ccccc1-c1ccc(C(F)(F)F)cc1 | inactive
CCOC(=O)c1cnc2c(cnn2CC)c1NN=C(C)C | inactive
O=C(O)CN1C(=O)c2cccc3cccc(c23)C1=O | inactive
CC(=O)OCCC(C)C | inactive
CC(=O)CC(c1ccccc1)c1c(O)c2ccccc2oc1=O (stereo not given) | inactive
CCC1COC(=O)O1 (stereo not given) | inactive
O=C1CCCCCCCCCCCCCC1 | inactive
CCCCCCCCCCCCCCCC/C=C/C1CC(=O)OC1=O (stereo not given) | inactive
CCCCCCCCCCCCCBr | inactive
C[C@@H](CN1CC(=O)NC(=O)C1)N1CC(=O)NC(=O)C1 | inactive

Structure (SMILES) | Potency
CO[C@H]1C=CO[C@@]2(C)Oc3c(C)c(O)c4c(O)c(c(/C=N/N5CCN(C)CC5)c(O)c4c3C2=O)NC(=O)/C(C)=C\C=C[C@H](C)[C@H](O)[C@@H](C)[C@@H](O)[C@@H](C)[C@H](OC(C)=O)[C@@H]1C | inactive
CC(=O)CCC(=O)O | inactive
Cc1ccc(O)c([C@H](CCN(C(C)C)C(C)C)c2ccccc2)c1 | inactive
CCCCCCCCCCCCCCCCC(C(=O)O)C(O)(CC(=O)O)C(=O)O (stereo not given) | inactive
Cc1nc2ccccc2n1Cc1ccc(Cl)cc1 | inactive
O=C1OC2(c3ccc(O)cc3Oc3cc(O)ccc32)c2ccc(N=C=S)cc21 | inactive
CCCCCCn1c(=O)c2c(ncn2C)n(C)c1=O | inactive
CC1=C(CC=O)C(C)(C)CCC1 | inactive
NCCO | inactive
C=CC(=O)OCC1CCCO1 (stereo not given) | inactive
Nc1ccc(S(=O)(=O)O)cc1 | inactive
CC(C)(C)C1CCC(O)CC1 (stereo not given) | inactive
COc1cc(C(=O)NCCCCCC(=O)O)cc(OC)c1OC | inactive
CCCSc1ccc2nc(NC(=O)OC)[nH]c2c1 | inactive
CCCCCCCCCCCCCCCCO | inactive
CCN1CCCC1CNC(=O)c1cc(S(N)(=O)=O)ccc1OC (stereo not given) | inactive
CCCCC(=O)N(C)C | inactive
CC(C)[C@H]1CC[C@H](C)C[C@@H]1O | inactive
CCCCCC[C@@H](CCC)C(=O)O | inactive
NCCCN1CCOCC1 | inactive
